# Measurements published in PMC7862700, “An all-to-all approach to the identification of sequence-specific readers for epigenetic DNA modifications on cytosine”.
# Assays:
# Test in all cases: DAPPL (digital affinity profiling via proximity ligation, sequencing); 10 mM Tris-HCl pH 7.5, 50 mM NaCl, 1 mM DTT, 4% glycerol, room temperature, 30 min; GST-TFs on glutathione beads, 16-mer random dsDNA library, 0.1% formaldehyde crosslink after washing; high values mean tight binding
# FEV = target: T1, FEV (Homo sapiens, UniProt Q99581 1-238); details: protein: recombinant; tags: N-terminal GST; dsDNA, one strand shown
# T1 sequence: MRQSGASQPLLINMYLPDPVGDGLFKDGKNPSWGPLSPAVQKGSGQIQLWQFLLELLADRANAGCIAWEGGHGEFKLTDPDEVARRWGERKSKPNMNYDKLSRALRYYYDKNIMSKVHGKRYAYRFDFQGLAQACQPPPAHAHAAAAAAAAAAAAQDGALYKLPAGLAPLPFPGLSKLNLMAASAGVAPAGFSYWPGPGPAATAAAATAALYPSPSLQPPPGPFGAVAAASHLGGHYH
# Procedure, shortened: (§1)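 After expression in yeast as GST fusions, human transcription factors were bound to glutathione beads, DNA-barcoded and mixed with a tag-only sample. The pools were incubated with 200 nmole of a 16-mer random double-stranded DNA library in Tris/NaCl/DTT/glycerol buffer (30 min, room temperature), washed and crosslinked with 0.1% formaldehyde. Proximity ligation with BsaI/T4 ligase ran for 1 h at 37 °C, before PCR amplification and sequencing on an Illumina NextSeq500. Binding signal is a hexamer's read frequency for a factor divided by its frequency for the tag-only sample.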
# ETV5 = ETV5 (Homo sapiens, UniProt P41161 1-510); details: protein: recombinant; tags: N-terminal GST; dsDNA, one strand shown
# Sequence of ETV5 (P41161 whole entry): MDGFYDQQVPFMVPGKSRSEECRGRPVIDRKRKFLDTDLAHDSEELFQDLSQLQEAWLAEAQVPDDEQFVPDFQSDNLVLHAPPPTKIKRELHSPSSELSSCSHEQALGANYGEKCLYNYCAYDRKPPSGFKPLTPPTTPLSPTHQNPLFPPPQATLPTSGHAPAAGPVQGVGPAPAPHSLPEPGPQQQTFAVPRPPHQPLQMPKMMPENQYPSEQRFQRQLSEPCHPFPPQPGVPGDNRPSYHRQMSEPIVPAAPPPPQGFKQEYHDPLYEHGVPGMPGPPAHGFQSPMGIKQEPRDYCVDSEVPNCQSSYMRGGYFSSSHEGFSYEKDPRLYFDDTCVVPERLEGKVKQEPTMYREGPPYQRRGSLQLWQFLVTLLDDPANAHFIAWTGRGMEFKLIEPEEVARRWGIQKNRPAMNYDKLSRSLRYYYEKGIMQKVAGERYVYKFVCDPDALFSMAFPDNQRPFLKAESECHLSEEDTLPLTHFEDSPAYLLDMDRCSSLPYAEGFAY
# Procedure, shortened: as §1
# HSF1 = HSF1 (Homo sapiens, UniProt Q00613 1-529); details: protein: recombinant; tags: N-terminal GST; chain copies: 3; dsDNA, one strand shown
# Sequence of HSF1 (Q00613 whole entry): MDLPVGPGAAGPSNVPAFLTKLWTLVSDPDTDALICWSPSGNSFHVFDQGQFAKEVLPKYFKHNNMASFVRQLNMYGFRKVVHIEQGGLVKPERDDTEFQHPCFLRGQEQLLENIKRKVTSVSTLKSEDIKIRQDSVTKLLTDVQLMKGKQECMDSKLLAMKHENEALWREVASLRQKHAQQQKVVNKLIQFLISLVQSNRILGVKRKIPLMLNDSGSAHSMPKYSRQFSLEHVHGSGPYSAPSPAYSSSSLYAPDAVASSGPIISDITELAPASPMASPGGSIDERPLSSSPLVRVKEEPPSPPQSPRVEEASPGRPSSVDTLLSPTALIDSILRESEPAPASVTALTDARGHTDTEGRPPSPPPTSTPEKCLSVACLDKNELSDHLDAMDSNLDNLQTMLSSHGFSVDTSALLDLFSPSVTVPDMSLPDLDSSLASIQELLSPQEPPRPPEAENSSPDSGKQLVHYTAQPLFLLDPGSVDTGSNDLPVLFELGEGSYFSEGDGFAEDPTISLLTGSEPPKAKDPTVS
# Procedure, shortened: as §1
# SPIC = target: T2, SPIC (Homo sapiens, UniProt Q8N5J4 1-248); details: protein: recombinant; tags: N-terminal GST; dsDNA, one strand shown
# T2 sequence: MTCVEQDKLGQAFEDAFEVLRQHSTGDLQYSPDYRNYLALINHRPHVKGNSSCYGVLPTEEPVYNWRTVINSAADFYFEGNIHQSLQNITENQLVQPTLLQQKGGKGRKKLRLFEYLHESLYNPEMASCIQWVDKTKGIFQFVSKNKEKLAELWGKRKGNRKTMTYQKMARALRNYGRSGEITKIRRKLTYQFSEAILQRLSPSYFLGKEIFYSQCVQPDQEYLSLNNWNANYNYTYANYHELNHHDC
# Procedure, shortened: as §1
# ELF4 = ELF4 (Homo sapiens, UniProt Q99607 1-663); details: protein: recombinant; tags: N-terminal GST; dsDNA, one strand shown
# Sequence of ELF4 (Q99607 whole entry): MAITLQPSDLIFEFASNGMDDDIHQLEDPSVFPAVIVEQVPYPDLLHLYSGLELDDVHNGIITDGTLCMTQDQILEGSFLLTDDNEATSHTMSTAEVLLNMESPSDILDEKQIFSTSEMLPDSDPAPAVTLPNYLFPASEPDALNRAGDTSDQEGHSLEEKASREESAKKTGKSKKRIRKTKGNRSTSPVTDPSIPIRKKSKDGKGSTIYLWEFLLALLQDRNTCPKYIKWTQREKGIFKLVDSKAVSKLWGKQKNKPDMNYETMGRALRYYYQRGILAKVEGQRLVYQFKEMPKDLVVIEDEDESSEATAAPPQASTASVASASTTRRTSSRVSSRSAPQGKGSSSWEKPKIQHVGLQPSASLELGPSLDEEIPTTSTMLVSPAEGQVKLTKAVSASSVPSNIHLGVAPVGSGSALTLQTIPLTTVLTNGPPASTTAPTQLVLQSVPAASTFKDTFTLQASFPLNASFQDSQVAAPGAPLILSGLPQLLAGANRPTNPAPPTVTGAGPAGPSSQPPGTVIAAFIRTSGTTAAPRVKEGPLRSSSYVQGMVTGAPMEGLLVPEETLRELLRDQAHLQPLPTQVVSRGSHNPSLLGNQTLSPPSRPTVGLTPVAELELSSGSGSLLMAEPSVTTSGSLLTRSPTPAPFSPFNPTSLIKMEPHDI
# Procedure, shortened: as §1
# ELK4 = target: T3, ELK4 (Homo sapiens, UniProt P28324-2 1-405); details: protein: recombinant; tags: N-terminal GST; dsDNA, one strand shown
# T3 sequence: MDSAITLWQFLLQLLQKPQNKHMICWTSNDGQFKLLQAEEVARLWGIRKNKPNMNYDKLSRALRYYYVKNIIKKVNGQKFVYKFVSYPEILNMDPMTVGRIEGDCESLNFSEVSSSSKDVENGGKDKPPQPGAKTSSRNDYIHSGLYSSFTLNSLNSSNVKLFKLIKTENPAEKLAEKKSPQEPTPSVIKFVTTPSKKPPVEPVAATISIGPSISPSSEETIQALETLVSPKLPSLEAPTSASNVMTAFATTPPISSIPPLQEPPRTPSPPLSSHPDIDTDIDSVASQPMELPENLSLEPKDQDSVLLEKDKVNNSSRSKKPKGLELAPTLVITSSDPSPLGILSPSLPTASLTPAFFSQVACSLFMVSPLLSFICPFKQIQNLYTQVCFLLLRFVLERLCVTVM
# Procedure, shortened: as §1
# ETV2 = target: T4, ETV2 (Homo sapiens, UniProt O00321 1-342); details: protein: recombinant; tags: N-terminal GST; dsDNA, one strand shown
# T4 sequence: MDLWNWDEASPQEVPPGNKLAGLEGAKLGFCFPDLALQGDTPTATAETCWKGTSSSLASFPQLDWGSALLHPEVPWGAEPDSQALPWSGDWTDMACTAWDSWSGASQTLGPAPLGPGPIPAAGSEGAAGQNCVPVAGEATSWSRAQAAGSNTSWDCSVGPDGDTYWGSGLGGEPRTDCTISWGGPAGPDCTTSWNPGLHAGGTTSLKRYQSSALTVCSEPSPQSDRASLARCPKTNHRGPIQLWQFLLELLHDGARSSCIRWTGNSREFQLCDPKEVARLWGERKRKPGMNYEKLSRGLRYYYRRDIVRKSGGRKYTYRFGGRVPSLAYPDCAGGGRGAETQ
# Procedure, shortened: as §1
# ELF3 = target: T5, ELF3 (Homo sapiens, UniProt P78545 1-371); details: protein: recombinant; tags: N-terminal GST; dsDNA, one strand shown
# T5 sequence: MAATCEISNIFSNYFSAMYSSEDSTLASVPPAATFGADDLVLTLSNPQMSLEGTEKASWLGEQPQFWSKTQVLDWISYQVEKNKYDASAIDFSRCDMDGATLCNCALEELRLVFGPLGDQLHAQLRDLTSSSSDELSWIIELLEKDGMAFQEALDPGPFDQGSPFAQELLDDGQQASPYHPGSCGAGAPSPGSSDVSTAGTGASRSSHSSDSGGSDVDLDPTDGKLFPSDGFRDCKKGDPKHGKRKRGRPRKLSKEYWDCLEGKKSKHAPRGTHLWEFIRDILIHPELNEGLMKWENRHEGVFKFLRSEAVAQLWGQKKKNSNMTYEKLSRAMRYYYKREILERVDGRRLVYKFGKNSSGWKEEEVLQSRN
# Procedure, shortened: as §1
# CRX = CRX (Homo sapiens, UniProt O43186 1-299); details: protein: recombinant; tags: N-terminal GST; dsDNA, one strand shown
# Sequence of CRX (O43186 whole entry): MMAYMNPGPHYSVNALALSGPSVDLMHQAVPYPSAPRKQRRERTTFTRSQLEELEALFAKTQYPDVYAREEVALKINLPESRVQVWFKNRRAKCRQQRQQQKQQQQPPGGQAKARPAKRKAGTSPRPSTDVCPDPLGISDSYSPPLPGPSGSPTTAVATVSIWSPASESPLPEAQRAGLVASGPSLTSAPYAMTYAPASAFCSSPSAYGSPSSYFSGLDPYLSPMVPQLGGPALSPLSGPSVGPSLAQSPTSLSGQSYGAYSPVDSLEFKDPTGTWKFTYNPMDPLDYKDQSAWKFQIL
# Procedure, shortened: as §1
# ETV1 = ETV1 (Homo sapiens, UniProt P50549 1-477); details: protein: recombinant; tags: N-terminal GST; dsDNA, one strand shown
# Sequence of ETV1 (P50549 whole entry): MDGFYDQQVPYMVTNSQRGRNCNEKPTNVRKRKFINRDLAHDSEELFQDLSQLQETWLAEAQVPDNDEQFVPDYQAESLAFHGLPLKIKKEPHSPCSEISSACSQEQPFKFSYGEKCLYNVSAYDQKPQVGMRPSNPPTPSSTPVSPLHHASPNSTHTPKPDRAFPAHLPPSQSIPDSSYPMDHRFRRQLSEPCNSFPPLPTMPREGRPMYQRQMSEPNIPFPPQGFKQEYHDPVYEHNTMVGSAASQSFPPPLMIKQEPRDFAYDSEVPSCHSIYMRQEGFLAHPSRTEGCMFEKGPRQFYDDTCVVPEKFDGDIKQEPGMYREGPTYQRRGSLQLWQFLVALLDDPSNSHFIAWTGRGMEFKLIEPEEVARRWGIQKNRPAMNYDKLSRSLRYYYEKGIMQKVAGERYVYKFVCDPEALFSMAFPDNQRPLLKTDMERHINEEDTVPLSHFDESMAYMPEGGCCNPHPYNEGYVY
# Procedure, shortened: as §1
# ERF = target: T6, ERF (Homo sapiens, UniProt P50548 1-548); details: protein: recombinant; tags: N-terminal GST; dsDNA, one strand shown
# T6 sequence: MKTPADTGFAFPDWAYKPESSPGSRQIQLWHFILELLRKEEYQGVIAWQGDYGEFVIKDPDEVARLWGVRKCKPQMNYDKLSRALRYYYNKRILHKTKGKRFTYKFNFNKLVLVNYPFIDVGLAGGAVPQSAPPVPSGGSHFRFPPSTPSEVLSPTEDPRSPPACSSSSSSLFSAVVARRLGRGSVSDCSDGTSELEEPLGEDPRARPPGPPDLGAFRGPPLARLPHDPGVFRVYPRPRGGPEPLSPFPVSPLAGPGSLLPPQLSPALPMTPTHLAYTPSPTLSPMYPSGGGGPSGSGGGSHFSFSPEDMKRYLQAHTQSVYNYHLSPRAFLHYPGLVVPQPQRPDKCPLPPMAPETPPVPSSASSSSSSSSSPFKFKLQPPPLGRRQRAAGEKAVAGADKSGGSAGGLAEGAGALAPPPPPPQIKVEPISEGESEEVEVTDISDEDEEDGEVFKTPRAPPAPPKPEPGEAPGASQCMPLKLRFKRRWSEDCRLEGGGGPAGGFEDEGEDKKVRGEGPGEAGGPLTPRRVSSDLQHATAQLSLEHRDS
# Procedure, shortened: as §1
# ETV3L = target: T7, ETV3L (Homo sapiens, UniProt Q6ZN32 1-361); details: protein: recombinant; tags: N-terminal GST; dsDNA, one strand shown
# T7 sequence: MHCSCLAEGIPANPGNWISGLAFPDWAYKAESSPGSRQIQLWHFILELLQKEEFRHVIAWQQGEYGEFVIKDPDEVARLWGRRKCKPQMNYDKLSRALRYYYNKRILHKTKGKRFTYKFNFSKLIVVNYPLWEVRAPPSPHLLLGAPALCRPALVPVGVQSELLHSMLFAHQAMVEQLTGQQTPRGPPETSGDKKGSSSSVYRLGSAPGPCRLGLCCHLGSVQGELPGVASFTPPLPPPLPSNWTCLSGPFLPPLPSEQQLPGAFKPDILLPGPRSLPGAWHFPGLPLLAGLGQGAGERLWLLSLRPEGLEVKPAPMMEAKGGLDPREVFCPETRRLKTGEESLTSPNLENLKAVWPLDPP
# Procedure, shortened: as §1
# ETS2 = target: T8, ETS2 (Homo sapiens, UniProt P15036 1-469); details: protein: recombinant; tags: N-terminal GST; dsDNA, one strand shown
# T8 sequence: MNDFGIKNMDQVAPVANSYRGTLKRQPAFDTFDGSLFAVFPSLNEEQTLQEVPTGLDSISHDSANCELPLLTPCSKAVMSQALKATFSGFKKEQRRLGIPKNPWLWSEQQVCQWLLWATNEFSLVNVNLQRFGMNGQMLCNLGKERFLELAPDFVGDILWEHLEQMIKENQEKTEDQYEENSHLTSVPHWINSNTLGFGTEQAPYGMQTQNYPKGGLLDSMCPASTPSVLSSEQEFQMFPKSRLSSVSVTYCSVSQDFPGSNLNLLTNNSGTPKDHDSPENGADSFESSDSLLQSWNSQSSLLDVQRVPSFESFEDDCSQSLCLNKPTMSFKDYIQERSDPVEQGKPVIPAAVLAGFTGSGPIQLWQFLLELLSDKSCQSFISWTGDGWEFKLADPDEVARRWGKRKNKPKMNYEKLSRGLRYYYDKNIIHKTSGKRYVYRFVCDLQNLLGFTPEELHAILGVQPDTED
# Procedure, shortened: as §1
# SPDEF = target: T9, SPDEF (Homo sapiens, UniProt O95238 1-335); details: protein: recombinant; tags: N-terminal GST; dsDNA, one strand shown
# T9 sequence: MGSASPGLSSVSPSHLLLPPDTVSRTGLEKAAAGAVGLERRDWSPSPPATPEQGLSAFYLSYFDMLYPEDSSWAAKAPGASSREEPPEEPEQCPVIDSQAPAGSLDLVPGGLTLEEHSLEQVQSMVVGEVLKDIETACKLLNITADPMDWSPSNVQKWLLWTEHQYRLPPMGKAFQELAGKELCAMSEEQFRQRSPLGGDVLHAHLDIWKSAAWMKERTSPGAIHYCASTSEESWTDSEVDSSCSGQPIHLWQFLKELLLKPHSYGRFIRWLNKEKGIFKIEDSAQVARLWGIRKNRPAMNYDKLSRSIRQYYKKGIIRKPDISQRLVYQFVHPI
# Procedure, shortened: as §1
# ETV7 = target: T10, ETV7 (Homo sapiens, UniProt Q9Y603 1-341); details: protein: recombinant; tags: N-terminal GST; dsDNA, one strand shown
# T10 sequence: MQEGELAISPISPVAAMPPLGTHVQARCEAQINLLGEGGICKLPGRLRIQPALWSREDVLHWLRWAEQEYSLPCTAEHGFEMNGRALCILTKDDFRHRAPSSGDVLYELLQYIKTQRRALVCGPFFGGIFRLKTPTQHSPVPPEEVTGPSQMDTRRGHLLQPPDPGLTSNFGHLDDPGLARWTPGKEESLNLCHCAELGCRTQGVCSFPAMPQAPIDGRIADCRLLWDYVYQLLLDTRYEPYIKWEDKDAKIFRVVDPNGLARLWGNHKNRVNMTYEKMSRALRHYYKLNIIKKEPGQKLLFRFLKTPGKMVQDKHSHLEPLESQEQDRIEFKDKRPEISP
# Procedure, shortened: as §1
# ELF5 = target: T11, ELF5 (Homo sapiens, UniProt Q9UKW6-2 1-255); details: protein: recombinant; tags: N-terminal GST; dsDNA, one strand shown
# T11 sequence: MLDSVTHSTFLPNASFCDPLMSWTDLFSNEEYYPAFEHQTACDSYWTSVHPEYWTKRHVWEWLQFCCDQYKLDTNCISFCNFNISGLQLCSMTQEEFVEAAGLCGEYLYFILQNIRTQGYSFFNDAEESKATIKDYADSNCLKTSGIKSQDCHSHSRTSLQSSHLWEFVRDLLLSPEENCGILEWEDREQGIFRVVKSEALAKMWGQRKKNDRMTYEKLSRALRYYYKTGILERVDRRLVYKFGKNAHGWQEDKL
# Procedure, shortened: as §1
# ETV3 = target: T12, ETV3 (Homo sapiens, UniProt P41162-2 1-143); details: protein: recombinant; tags: N-terminal GST; dsDNA, one strand shown
# T12 sequence: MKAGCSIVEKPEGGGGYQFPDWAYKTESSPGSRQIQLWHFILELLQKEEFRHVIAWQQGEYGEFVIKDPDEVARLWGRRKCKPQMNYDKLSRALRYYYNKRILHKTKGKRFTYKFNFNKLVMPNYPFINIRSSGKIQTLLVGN
# Procedure, shortened: as §1
# ETV6 = ETV6 (Homo sapiens, UniProt P41212 1-452); details: protein: recombinant; tags: N-terminal GST; dsDNA, one strand shown
# Sequence of ETV6 (P41212 whole entry): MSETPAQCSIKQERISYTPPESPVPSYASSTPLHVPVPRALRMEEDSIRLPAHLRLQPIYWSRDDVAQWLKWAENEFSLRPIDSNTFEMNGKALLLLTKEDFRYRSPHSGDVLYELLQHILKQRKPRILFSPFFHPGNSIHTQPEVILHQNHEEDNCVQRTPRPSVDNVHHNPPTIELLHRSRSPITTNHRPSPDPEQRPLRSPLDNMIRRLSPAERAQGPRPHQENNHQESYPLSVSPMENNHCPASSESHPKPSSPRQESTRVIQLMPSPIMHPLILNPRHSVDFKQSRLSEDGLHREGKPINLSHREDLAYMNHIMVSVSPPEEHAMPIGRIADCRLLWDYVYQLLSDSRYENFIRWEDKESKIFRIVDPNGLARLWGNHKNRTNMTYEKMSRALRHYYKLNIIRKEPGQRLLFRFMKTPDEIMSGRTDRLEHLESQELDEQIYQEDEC
# Procedure, shortened: as §1
sequence,measurement,setting,value
TATTAA,binding signal,FEV,"1.14 fold enrichment (6-mer frequency, TF over GST control)"
same,binding signal,ETV5,"1.13 fold enrichment (6-mer frequency, TF over GST control)"
same,binding signal,HSF1,"1.82 fold enrichment (6-mer frequency, TF over GST control)"
same,binding signal,SPIC,"1.12 fold enrichment (6-mer frequency, TF over GST control)"
same,binding signal,ELF4,"1.16 fold enrichment (6-mer frequency, TF over GST control)"
same,binding signal,ELK4,"1.02 fold enrichment (6-mer frequency, TF over GST control)"
same,binding signal,ETV2,"1.09 fold enrichment (6-mer frequency, TF over GST control)"
same,binding signal,ELF3,"1.06 fold enrichment (6-mer frequency, TF over GST control)"
same,binding signal,CRX,"2.83 fold enrichment (6-mer frequency, TF over GST control)"
same,binding signal,ETV1,"1.14 fold enrichment (6-mer frequency, TF over GST control)"
same,binding signal,ERF,"1.22 fold enrichment (6-mer frequency, TF over GST control)"
same,binding signal,ETV3L,"1.18 fold enrichment (6-mer frequency, TF over GST control)"
same,binding signal,ETS2,"1.17 fold enrichment (6-mer frequency, TF over GST control)"
same,binding signal,SPDEF,"1.18 fold enrichment (6-mer frequency, TF over GST control)"
same,binding signal,ETV7,"1.15 fold enrichment (6-mer frequency, TF over GST control)"
same,binding signal,ELF5,"1.13 fold enrichment (6-mer frequency, TF over GST control)"
same,binding signal,ETV3,"1.16 fold enrichment (6-mer frequency, TF over GST control)"
same,binding signal,ETV6,"1.12 fold enrichment (6-mer frequency, TF over GST control)"
